# Key:
# Experiment in all cases: DAPPL (digital affinity profiling via proximity ligation, sequencing); 10 mM Tris-HCl pH 7.5, 50 mM NaCl, 1 mM DTT, 4% glycerol, room temperature, 30 min; GST-TFs on glutathione beads, 16-mer random dsDNA library, 0.1% formaldehyde crosslink after washing; high values mean tight binding
# FLI1 = molecular target: T1, FLI1 (Homo sapiens, UniProt Q01543 1-452); settings: protein: recombinant; tags: N-terminal GST; dsDNA, one strand shown
# T1 sequence: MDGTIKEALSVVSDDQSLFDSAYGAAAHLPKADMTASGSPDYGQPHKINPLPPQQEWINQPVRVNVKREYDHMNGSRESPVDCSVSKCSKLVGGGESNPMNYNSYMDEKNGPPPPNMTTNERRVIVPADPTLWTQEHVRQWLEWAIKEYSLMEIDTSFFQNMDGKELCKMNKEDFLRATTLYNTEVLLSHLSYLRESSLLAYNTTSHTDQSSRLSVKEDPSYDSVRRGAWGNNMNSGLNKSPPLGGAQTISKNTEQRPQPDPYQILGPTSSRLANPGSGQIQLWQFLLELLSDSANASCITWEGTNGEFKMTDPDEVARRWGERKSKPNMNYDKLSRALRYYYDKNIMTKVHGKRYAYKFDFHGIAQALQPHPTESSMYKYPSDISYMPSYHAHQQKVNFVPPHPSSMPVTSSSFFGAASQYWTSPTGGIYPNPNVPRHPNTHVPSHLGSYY
# Summary of the method: (§1)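 Each value of binding signal is a hexamer's read frequency for a factor divided by the same hexamer's frequency in the tag-only sample. Barcoded, bead-captured GST fusions of human transcription factors made in yeast were pooled with that sample and incubated with 200 nmole of a random double-stranded 16-mer DNA library in Tris/NaCl/DTT/glycerol buffer at room temperature for 30 min. Washing, 0.1% formaldehyde crosslinking, proximity ligation, PCR and Illumina NextSeq500 sequencing followed.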
# ELK1 = molecular target: T2, ELK1 (Homo sapiens, UniProt P19419 1-428); settings: protein: recombinant; tags: N-terminal GST; dsDNA, one strand shown
# T2 sequence: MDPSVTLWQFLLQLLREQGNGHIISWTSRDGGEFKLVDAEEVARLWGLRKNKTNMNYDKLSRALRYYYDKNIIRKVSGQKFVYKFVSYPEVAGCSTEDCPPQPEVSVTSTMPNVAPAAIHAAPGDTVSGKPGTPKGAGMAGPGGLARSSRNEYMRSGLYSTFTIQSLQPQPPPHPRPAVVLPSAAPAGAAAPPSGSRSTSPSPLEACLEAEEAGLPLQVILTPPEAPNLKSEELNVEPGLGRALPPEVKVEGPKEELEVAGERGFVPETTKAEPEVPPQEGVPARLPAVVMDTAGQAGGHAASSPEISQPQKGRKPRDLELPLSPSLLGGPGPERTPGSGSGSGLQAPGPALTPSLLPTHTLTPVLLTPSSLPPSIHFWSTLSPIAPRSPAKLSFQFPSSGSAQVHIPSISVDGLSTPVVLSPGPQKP
# Summary of the method: as §1
# GABPA = molecular target: T3, GABPA (Homo sapiens, UniProt Q06546 1-454); settings: protein: recombinant; tags: N-terminal GST; dsDNA, one strand shown
# T3 sequence: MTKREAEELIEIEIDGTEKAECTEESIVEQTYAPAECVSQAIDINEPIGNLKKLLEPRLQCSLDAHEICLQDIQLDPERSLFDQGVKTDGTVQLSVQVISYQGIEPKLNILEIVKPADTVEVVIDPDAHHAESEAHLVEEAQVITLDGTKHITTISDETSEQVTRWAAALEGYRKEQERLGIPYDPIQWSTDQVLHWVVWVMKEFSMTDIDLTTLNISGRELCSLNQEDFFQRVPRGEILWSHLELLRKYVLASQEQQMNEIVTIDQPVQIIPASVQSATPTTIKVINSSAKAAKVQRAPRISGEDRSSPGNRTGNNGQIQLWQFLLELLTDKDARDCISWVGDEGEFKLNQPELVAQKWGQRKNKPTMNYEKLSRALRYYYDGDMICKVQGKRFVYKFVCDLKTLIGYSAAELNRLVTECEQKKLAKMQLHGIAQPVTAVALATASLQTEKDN
# Summary of the method: as §1
# ERG = molecular target: T4, ERG (Homo sapiens, UniProt P11308 1-479); settings: protein: recombinant; tags: N-terminal GST; dsDNA, one strand shown
# T4 sequence: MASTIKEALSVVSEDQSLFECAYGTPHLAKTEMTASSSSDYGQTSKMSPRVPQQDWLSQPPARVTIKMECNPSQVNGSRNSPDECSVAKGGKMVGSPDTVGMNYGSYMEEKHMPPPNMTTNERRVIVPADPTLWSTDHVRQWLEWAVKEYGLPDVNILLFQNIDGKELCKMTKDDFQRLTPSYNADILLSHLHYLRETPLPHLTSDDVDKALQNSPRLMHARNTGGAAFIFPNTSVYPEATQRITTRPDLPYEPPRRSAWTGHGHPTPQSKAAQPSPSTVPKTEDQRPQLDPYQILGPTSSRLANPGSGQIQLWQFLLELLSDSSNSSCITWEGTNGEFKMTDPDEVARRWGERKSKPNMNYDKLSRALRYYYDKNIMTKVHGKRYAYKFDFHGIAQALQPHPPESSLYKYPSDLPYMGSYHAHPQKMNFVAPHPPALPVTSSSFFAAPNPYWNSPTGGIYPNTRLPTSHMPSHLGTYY
# Summary of the method: as §1
# ELF1 = ELF1 (Homo sapiens, UniProt P32519 1-619); settings: protein: recombinant; tags: N-terminal GST; dsDNA, one strand shown
# Summary of the method: as §1
# EHF = molecular target: T5, EHF (Homo sapiens, UniProt Q9NZC4 1-300); settings: protein: recombinant; tags: N-terminal GST; dsDNA, one strand shown
# T5 sequence: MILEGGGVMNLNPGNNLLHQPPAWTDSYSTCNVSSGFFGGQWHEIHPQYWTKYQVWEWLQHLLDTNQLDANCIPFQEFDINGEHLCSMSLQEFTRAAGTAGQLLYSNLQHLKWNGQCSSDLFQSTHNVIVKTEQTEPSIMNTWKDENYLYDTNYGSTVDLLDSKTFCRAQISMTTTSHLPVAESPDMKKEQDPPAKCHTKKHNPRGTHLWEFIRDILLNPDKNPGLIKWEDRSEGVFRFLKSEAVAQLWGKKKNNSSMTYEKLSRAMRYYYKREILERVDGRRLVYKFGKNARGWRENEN
# Summary of the method: as §1
# SPI1 = SPI1 (Homo sapiens, UniProt P17947 1-270); settings: protein: recombinant; tags: N-terminal GST; dsDNA, one strand shown
# Summary of the method: as §1
# SPIB = SPIB (Homo sapiens, UniProt Q01892 1-262); settings: protein: recombinant; tags: N-terminal GST; dsDNA, one strand shown
# Summary of the method: as §1
# ELK3 = molecular target: T6, ELK3 (Homo sapiens, UniProt P41970 1-407); settings: protein: recombinant; tags: N-terminal GST; dsDNA, one strand shown
# T6 sequence: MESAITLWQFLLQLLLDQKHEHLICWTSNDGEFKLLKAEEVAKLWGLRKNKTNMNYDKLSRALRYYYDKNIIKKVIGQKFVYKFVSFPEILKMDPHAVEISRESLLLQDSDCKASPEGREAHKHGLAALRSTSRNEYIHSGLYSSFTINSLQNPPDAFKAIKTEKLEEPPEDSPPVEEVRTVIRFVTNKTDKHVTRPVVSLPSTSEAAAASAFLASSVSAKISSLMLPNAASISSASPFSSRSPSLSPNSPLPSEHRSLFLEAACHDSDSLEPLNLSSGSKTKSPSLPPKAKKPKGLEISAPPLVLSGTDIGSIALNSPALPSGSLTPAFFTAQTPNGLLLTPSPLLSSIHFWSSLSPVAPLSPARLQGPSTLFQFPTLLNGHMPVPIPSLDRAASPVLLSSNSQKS
# Summary of the method: as §1
# FEV = molecular target: T7, FEV (Homo sapiens, UniProt Q99581 1-238); settings: protein: recombinant; tags: N-terminal GST; dsDNA, one strand shown
# T7 sequence: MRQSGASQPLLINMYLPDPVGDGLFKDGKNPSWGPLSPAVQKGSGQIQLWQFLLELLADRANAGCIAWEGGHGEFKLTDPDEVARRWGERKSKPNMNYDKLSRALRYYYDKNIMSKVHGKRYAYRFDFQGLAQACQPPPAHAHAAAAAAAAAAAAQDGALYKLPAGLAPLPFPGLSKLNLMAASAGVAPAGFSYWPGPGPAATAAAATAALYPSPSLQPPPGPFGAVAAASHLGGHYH
# Summary of the method: as §1
# ETV5 = ETV5 (Homo sapiens, UniProt P41161 1-510); settings: protein: recombinant; tags: N-terminal GST; dsDNA, one strand shown
# Summary of the method: as §1
# HSF1 = HSF1 (Homo sapiens, UniProt Q00613 1-529); settings: protein: recombinant; tags: N-terminal GST; chain copies: 3; dsDNA, one strand shown
# Summary of the method: as §1
# SPIC = molecular target: T8, SPIC (Homo sapiens, UniProt Q8N5J4 1-248); settings: protein: recombinant; tags: N-terminal GST; dsDNA, one strand shown
# T8 sequence: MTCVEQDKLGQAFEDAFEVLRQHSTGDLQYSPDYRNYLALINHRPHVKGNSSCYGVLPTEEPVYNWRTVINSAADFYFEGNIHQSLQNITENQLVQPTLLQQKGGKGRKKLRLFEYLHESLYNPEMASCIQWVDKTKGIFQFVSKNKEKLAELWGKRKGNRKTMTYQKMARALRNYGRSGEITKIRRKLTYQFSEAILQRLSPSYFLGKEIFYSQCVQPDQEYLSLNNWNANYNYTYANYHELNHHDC
# Summary of the method: as §1
# ELF4 = ELF4 (Homo sapiens, UniProt Q99607 1-663); settings: protein: recombinant; tags: N-terminal GST; dsDNA, one strand shown
# Summary of the method: as §1
# ELK4 = molecular target: T9, ELK4 (Homo sapiens, UniProt P28324-2 1-405); settings: protein: recombinant; tags: N-terminal GST; dsDNA, one strand shown
# T9 sequence: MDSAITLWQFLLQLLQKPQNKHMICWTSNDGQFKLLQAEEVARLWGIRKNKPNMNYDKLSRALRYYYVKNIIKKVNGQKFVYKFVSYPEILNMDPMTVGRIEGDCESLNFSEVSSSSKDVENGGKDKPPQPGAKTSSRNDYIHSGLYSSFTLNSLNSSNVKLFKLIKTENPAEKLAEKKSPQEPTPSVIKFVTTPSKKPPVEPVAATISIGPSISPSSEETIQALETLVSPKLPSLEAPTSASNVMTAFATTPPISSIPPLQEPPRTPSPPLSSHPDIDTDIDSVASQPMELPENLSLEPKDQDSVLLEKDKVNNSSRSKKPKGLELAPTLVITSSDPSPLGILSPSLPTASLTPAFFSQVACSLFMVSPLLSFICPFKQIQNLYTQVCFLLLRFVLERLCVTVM
# Summary of the method: as §1
# ETV2 = molecular target: T10, ETV2 (Homo sapiens, UniProt O00321 1-342); settings: protein: recombinant; tags: N-terminal GST; dsDNA, one strand shown
# T10 sequence: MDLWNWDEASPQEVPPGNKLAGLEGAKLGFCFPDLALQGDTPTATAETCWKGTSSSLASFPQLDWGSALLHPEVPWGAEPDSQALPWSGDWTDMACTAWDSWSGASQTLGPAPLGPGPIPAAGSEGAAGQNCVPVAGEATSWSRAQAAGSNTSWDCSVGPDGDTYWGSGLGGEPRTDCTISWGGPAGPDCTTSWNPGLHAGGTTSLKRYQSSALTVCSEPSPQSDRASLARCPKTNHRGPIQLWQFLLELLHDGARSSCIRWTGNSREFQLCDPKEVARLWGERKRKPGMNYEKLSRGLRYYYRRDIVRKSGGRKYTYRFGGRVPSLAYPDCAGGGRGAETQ
# Summary of the method: as §1
# ELF3 = molecular target: T11, ELF3 (Homo sapiens, UniProt P78545 1-371); settings: protein: recombinant; tags: N-terminal GST; dsDNA, one strand shown
# T11 sequence: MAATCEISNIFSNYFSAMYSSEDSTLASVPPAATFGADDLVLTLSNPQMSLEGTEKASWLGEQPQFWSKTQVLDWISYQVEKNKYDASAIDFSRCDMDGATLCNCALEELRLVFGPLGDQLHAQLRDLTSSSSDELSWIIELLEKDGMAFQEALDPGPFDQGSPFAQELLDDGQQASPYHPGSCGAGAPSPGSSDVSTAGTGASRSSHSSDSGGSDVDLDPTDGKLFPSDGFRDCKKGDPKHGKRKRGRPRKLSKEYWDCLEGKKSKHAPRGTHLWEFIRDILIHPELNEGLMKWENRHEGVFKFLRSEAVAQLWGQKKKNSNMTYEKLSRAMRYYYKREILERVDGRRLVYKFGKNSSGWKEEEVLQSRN
# Summary of the method: as §1
# CRX = CRX (Homo sapiens, UniProt O43186 1-299); settings: protein: recombinant; tags: N-terminal GST; dsDNA, one strand shown
# Summary of the method: as §1
# ETV1 = ETV1 (Homo sapiens, UniProt P50549 1-477); settings: protein: recombinant; tags: N-terminal GST; dsDNA, one strand shown
# Summary of the method: as §1
# ETV5, sequence (P41161 whole entry): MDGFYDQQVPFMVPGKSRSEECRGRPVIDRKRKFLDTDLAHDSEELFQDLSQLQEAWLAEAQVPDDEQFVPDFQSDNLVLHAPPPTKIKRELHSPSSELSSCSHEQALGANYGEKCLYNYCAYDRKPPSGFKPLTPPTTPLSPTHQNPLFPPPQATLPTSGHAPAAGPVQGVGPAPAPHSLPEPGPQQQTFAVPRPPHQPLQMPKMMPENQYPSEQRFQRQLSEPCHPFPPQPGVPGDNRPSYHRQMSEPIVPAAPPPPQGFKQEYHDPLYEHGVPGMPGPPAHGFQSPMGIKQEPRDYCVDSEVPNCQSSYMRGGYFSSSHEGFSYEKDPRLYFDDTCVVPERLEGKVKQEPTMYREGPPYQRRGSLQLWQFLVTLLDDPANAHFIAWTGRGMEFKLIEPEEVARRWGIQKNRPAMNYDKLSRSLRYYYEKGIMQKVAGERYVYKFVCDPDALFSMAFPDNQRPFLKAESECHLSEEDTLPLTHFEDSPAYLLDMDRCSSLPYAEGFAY
# CRX, sequence (O43186 whole entry): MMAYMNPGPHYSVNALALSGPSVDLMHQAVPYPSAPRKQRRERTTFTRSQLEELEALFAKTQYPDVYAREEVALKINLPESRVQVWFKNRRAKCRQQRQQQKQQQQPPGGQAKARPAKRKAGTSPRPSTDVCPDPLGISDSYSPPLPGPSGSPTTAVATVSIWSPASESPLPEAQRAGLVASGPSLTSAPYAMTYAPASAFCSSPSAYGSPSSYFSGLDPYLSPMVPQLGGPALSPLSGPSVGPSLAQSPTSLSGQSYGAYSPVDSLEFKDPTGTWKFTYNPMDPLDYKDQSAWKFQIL
# ELF4, sequence (Q99607 whole entry): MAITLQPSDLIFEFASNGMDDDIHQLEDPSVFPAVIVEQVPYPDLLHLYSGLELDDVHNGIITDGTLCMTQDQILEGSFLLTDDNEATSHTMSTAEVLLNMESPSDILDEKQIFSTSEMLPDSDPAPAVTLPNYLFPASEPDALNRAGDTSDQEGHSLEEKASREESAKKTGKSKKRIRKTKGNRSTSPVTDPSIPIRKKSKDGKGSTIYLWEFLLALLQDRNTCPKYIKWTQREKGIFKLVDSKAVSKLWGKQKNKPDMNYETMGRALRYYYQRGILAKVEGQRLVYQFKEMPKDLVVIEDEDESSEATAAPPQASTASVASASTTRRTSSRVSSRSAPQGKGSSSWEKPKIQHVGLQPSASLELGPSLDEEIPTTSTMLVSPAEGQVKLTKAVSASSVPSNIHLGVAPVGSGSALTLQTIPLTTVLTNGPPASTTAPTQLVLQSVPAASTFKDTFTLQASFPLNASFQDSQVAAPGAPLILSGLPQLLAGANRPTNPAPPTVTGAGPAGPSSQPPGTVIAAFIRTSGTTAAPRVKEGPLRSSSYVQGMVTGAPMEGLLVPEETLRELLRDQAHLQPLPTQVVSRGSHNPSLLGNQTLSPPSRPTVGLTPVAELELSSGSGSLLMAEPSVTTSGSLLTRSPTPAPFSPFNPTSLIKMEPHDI
# ETV1, sequence (P50549 whole entry): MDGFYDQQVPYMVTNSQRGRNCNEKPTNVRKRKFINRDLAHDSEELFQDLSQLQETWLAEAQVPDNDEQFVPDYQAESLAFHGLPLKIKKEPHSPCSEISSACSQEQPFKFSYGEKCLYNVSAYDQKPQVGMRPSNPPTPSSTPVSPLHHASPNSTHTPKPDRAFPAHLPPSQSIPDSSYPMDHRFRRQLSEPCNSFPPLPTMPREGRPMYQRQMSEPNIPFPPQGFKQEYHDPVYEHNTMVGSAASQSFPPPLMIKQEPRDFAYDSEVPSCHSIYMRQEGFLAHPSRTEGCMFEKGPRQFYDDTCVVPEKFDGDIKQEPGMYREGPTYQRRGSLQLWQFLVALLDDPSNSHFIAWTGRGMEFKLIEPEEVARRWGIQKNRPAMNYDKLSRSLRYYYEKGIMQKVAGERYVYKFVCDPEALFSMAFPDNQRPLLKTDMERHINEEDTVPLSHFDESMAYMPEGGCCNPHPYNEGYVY
# SPIB, sequence (Q01892 whole entry): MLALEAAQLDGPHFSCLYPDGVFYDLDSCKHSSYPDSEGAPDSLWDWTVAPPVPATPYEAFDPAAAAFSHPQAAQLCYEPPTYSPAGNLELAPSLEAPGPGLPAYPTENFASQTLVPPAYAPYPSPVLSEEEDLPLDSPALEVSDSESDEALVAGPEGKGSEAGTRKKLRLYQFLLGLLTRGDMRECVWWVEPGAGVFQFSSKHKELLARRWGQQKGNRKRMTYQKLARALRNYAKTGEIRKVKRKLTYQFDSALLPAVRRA
# ELF1, sequence (P32519 whole entry): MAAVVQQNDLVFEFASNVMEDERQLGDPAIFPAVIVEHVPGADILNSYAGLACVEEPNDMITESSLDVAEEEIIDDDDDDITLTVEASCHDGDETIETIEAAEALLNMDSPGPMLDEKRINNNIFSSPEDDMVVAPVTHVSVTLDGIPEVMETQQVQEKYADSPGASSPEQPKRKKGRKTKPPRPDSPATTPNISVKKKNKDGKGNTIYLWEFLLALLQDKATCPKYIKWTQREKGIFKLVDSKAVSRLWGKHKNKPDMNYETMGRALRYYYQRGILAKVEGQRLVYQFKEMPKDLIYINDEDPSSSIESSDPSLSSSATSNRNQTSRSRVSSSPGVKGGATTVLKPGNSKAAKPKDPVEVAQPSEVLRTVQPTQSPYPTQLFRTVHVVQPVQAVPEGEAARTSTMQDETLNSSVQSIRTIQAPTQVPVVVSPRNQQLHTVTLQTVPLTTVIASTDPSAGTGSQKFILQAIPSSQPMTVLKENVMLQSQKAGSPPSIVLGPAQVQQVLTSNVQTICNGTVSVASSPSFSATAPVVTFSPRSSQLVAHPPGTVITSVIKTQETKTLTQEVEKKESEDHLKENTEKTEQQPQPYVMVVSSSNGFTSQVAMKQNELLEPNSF
# HSF1, sequence (Q00613 whole entry): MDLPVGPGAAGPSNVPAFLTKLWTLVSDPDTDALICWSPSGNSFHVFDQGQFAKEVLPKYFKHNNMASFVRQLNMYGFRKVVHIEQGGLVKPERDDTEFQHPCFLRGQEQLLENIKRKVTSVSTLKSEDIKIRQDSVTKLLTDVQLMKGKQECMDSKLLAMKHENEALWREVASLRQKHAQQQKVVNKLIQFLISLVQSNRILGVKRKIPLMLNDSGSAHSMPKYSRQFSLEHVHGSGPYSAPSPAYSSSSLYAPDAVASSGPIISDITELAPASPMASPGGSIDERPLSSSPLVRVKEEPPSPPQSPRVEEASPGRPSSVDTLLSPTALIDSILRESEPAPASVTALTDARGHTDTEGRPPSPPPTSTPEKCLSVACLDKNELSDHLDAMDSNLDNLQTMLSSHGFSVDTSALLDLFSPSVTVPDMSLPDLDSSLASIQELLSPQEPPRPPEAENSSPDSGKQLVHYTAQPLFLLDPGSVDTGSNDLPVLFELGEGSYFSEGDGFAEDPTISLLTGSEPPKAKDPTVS
sequence,measurement,setting,value
CCTATA,binding signal,FLI1,"1.35 fold enrichment (6-mer frequency, TF over GST control)"
same,binding signal,ELK1,"1.29 fold enrichment (6-mer frequency, TF over GST control)"
same,binding signal,GABPA,"1.42 fold enrichment (6-mer frequency, TF over GST control)"
same,binding signal,ERG,"1.3 fold enrichment (6-mer frequency, TF over GST control)"
same,binding signal,ELF1,"1.39 fold enrichment (6-mer frequency, TF over GST control)"
same,binding signal,EHF,"1.28 fold enrichment (6-mer frequency, TF over GST control)"
same,binding signal,SPI1,"1.28 fold enrichment (6-mer frequency, TF over GST control)"
same,binding signal,SPIB,"1.34 fold enrichment (6-mer frequency, TF over GST control)"
same,binding signal,ELK3,"1.32 fold enrichment (6-mer frequency, TF over GST control)"
same,binding signal,FEV,"1.33 fold enrichment (6-mer frequency, TF over GST control)"
same,binding signal,ETV5,"1.31 fold enrichment (6-mer frequency, TF over GST control)"
same,binding signal,HSF1,"1.16 fold enrichment (6-mer frequency, TF over GST control)"
same,binding signal,SPIC,"1.35 fold enrichment (6-mer frequency, TF over GST control)"
same,binding signal,ELF4,"1.29 fold enrichment (6-mer frequency, TF over GST control)"
same,binding signal,ELK4,"1.4 fold enrichment (6-mer frequency, TF over GST control)"
same,binding signal,ETV2,"1.43 fold enrichment (6-mer frequency, TF over GST control)"
same,binding signal,ELF3,"1.15 fold enrichment (6-mer frequency, TF over GST control)"
same,binding signal,CRX,"1.34 fold enrichment (6-mer frequency, TF over GST control)"
same,binding signal,ETV1,"1.29 fold enrichment (6-mer frequency, TF over GST control)"

# Source: PMC7862700, “An all-to-all approach to the identification of sequence-specific readers for epigenetic DNA modifications on cytosine”
